Measured values reported in PubChem BioAssay (Tox21).
Several values for one entry are separate records, joined by “and”; a condition that tells them apart may be missing. Equal values may be shown once. Results filed as inconclusive are left out. Where a call stands in place of a potency, no number is given. Where a structure was tested more than once in an assay, its records may differ in their call. Activity calls are given as the source filed them. Unless noted, calls follow the shape of the dose curve; as a rule, active = well fitted curve in the direction sought with a large enough effect in the repeat runs; inconclusive = weak or mixed curves; inactive = no such curve, though single readings can be large; an effect the other way counts as inactive or inconclusive.

Legend:
[1] = qHTS assay to identify small molecule antagonists of the estrogen related receptor (ERR) signaling pathway - cell viability counter screen (AID 1224818);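 also: viability measured after 17.5 h of compound exposure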
Procedure, shortened: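 Cytotoxicity counter screen: fluorescence from CellTiter-Fluor, added after 17.5 h compound exposure at 37 C and read 30 min later. ERR cell line seeded at 2,000 cells/well, preincubated 6 h before dosing.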

[2] = qHTS assay to identify small molecule antagonists of the estrogen related receptor (ERR) signaling pathway (AID 1224819; also: nearly all actives have a fitted effect of over 50% in size; also: potency is read from the fitted curve at half-maximal effect)
Source text: National Center for Advancing Translational Sciences [NCATS]
NIH Chemical Genomics Center [NCGC]
U.S. Environmental Protection Agency [EPA]
National Institutes of Environmental Health Sciences [NIEHS]
National Toxicology Program [NTP]
U.S. Food and Drug Administration [FDA]
Estrogen related receptors (ERRs), the first orphan nuclear receptors discovered, play an important role in the control of cellular energy metabolism. ERRs are required for high-energy production in response to the environmental challenges. ERR-alpha was also identified as an adverse marker for breast cancer progression; ERR-alpha-positive tumors have a poor prognosis. To screen and to identify environmental compounds that perturb the ERR signaling pathways could provide valuable information for potential therapeutic or preventive measures in the treatment of metabolic disease. For identifying ERR antagonists, ERR cell line (provided by NTP) has been used to screen LOPAC library.
Tox21 Assay Protocol Summary:
The ERR cells were dispensed at 2,000 cells/5 ul/well in 1536-well white plates using a Multidrop dispenser. […] After 30 min incubation at room temperature, the luminescence intensity in the plates was measured using a ViewLux plate reader.

[3] = qHTS assay to identify small molecule agonists of the estrogen related receptor (ERR) signaling pathway (AID 1224820); also: potency is read from the fitted curve at half-maximal effect
Procedure, shortened: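 Following a 6 h settling period, 2,000 ERR cells per well receive DMSO-dissolved compounds by pin tool and incubate 18 h at 37 C; agonist activity is scored from One-Glo luminescence read 30 min post-addition.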

[4] = tested on: estrogen-related receptor alpha (ERRalpha) with PGC-1alpha coactivator, human; assay: qHTS assay to identify small molecule antagonists of the estrogen related receptor signaling pathway with the pleiotropic PPARgamma coactivator (PGC) (AID 1224821; calls by dose curve; also: nearly all actives have a fitted effect of over 50% in size; also: potency is read from the fitted curve at half-maximal effect)
Procedure, shortened: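 Screening used NTP's PGC/ERR cells, dosed via pin tool with compound in DMSO alongside positive and negative controls. After 18 h at 37 C, One-Glo reagent sat 30 min at room temperature before luminescence detection.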

[5] = qHTS assay to identify small molecule agonists of the RXR signaling pathway - cell viability counter screen (AID 1159529); also: nearly all actives have a fitted effect of over 50% in size; also: potency is read from the fitted curve at half-maximal effect
Procedure, shortened: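 Viability read-out for the RXR-alpha agonist qHTS: luminescent CellTiter-Glo signal after 30 min at RT. HEK 293T bla reporter cells, 2% charcoal-stripped FBS, 16 hr compound incubation; tetraoctyl ammonium bromide as cytotoxic control.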

[6] = qHTS assay to identify small molecule antagonists of the retinoid acid receptor (RAR) signaling pathway - cell viability counter screen (AID 1159551); also: nearly all actives have a fitted effect of over 35% in size
Procedure, shortened: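 Cytotoxicity counter screen: ATP content quantified by CellTiter-Glo luminescence in C3RL4 cells treated 6 hr at 37 C with compound and retinol (1 uM final). Cells plated at 1,000/well and cultured overnight before dosing.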

[7] = qHTS assay to identify small molecule antagonists of the retinoic acid receptor (RAR) signaling pathway (AID 1159552; also: nearly all actives have a fitted effect of over 50% in size; also: potency is read from the fitted curve at half-maximal effect)
Procedure, shortened: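 Using a RARE-driven luciferase construct in C3RL4 cells, retinol at 1 uM final provided the agonist stimulus while compounds were co-applied. After 6 hours at 37 C, luminescence was recorded to flag inhibitors of retinol signaling.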

[8] = qHTS assay to identify small molecule agonists of the retinoic acid receptor (RAR) signaling pathway (AID 1159553); settings: C3RL4 RARE luciferase reporter, agonist, 6 h; also: potency is read from the fitted curve at half-maximal effect
Procedure, shortened: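 Luminescence was measured 30 min after luciferase reagent addition at room temperature. Before that, C3RL4 reporter cells (1,000 per well, plated overnight) were treated with compound for 6 hr at 37 C and 5% CO2.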

[9] = target: Retinoic acid receptor RXR-alpha (Homo sapiens) (UniProt P19793); assay: qHTS assay to identify small molecule agonists of the RXR signaling pathway (AID 1159527; calls by dose curve; also: nearly all actives have a fitted effect of over 35% in size)
Procedure, shortened: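 Fluorescence ratio readout (460 vs 530 nm) from GeneBLAzer RXR-alpha HEK 293T cells after 16 hr compound treatment; cells seeded 5 hr beforehand in low-serum, charcoal-stripped medium.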

[10] = qHTS assay to identify small molecule antagonists of the estrogen related receptor signaling pathway with the pleiotropic PPARgamma coactivator (PGC) cell viability counter screen (AID 1224822)
Procedure, shortened: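 Viability counter-screen read by fluorescence intensity after 30 min with CellTiter-Fluor at 37 C; PGC/ERR reporter cells were exposed to compounds for 17.5 h at 37 C following a 6 h preincubation.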

[11] = activation: at 73.3 µM (top of the series) unless noted

Chain of Retinoic acid receptor RXR-alpha (Homo sapiens) (P19793 whole entry, looked up): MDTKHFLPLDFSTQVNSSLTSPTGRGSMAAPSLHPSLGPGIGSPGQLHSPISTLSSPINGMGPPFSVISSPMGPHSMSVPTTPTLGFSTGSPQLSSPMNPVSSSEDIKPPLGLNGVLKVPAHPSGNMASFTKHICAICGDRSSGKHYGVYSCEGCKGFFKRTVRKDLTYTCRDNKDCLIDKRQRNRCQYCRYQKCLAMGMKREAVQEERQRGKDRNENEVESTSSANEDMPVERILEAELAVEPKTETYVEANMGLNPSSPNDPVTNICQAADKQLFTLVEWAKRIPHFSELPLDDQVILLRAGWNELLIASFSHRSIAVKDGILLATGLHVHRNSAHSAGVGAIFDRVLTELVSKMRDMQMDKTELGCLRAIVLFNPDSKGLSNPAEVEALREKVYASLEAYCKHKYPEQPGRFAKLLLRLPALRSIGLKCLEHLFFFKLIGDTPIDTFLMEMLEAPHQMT

## Nc1ccc(Cl)cc1N
[1]
  outcome: inactive
[2]
  Potency: inactive
[3]
  Potency: 5.88 µM (active)
[4]
  Potency: inactive

## Nc1ccncc1
[1]
  outcome: inactive

## Oc1cc(Cl)ccc1Oc1ccc(Cl)cc1Cl
[3]
  Potency: inactive
[4]
  Potency: inactive

## CCN(CC)N=O
[5]
  Potency: inactive
[6]
  Potency: inactive
[7]
  Potency: inactive
[8]; [11]
  Potency: inactive

## NNC(=S)NN
[6]
  Potency: inactive

## OCC(O)CO
[6]
  Potency: inactive
[7]
  Potency: inactive
[8]; [11]
  Potency: inactive

## CCOC(=S)S
[5]
  Potency: 23.3 µM (active)
[7]
  Potency: inactive

## CCOc1cc(C=O)ccc1O
[6]
  Potency: inactive
[7]
  Potency: inactive
[8]; [11]
  Potency: inactive

## Cc1ccc(N)c(N)c1
[6]
  Potency: inactive
[7]
  Potency: inactive
[8]; [11]
  Potency: 1.54 µM (active) and 1.22 µM (active)

## O=C1C=CC(=O)C=C1
[9]
  Potency: inactive
[6]
  Potency: inactive
[1]
  outcome: inactive
[10]
  Potency: inactive

## c1cc(OCC2CO2)ccc1Cc1ccc(OCC2CO2)cc1 (centres undefined)
[6]
  Potency: inactive
[7]
  Potency: inactive
[8]; [11]
  Potency: inactive

## O=[N+]([O-])c1ccc(O)c([N+](=O)[O-])c1
[5]
  Potency: 12.3 µM (active)
[6]
  Potency: inactive
[7]
  Potency: inactive
[8]; [11]
  Potency: inactive

## CCc1cccc(CC)c1N(COC)C(=O)CCl
[5]
  Potency: inactive
[6]
  Potency: inactive

## O=C(Nc1ccc(Br)cc1)c1cc(Br)cc(Br)c1O
[5]
  Potency: 24.5 µM (active)
[6]
  Potency: inactive
[7]
  Potency: inactive
[8]; [11]
  Potency: inactive

## N[C@@H](Cc1ccc(N(CCCl)CCCl)cc1)C(=O)O
[5]
  Potency: inactive
[6]
  Potency: inactive
[8]; [11]
  Potency: inactive

## CC(C)(OOC(C)(C)c1ccccc1)c1ccccc1
[6]
  Potency: inactive
[7]
  Potency: inactive
[8]; [11]
  Potency: inactive

## Cc1c(COC(=O)[C@@H]2[C@H](/C=C(\Cl)C(F)(F)F)C2(C)C)cccc1-c1ccccc1
[5]
  Potency: inactive
[6]
  Potency: inactive
[7]
  Potency: inactive
[8]; [11]
  Potency: inactive

## Cc1cccc(N)c1N
[5]
  Potency: inactive
[6]
  Potency: inactive
[7]
  Potency: inactive
[8]; [11]
  Potency: 1.05 µM (active) and 2.43 µM (active)

## C#C[C@]1(O)CC[C@H]2[C@@H]3CCC4=CC(=O)CC[C@]4(C)[C@H]3CC[C@@]21C
[5]
  Potency: inactive
[6]
  Potency: inactive
[7]
  Potency: inactive
[8]; [11]
  Potency: inactive

## O=S(=O)(Oc1ccc(Cl)cc1)c1ccc(Cl)cc1
[5]
  Potency: inactive
[6]
  Potency: inactive
[7]
  Potency: inactive
[8]; [11]
  Potency: inactive

## Cc1ccccc1[N+](=O)[O-]
[9]
  Potency: inactive
[6]
  Potency: inactive
[7]
  Potency: inactive
[8]; [11]
  activation: 0.464% [at 94.8 µM] (active)
[8]; at 73.3 µM (top of the series)
  activation: 1.75% (inactive)

## Nc1ccc(-c2ccc(N)c(N)c2)cc1N
[5]
  Potency: inactive
[6]
  Potency: inactive
[7]
  Potency: inactive
[8]; [11]
  Potency: 10.8 µM (active) and 8.63 µM (active)

## C#CCOS(=O)OC1CCCCC1Oc1ccc(C(C)(C)C)cc1 (centres undefined)
[5]
  Potency: 27.6 µM (active) and 43.6 µM (active)
[7]
  Potency: 13.7 µM (active) and 15.4 µM (active)
[8]; [11]
  Potency: inactive

## CCC(=O)O[C@H]1CC[C@H]2[C@@H]3CCC4=CC(=O)CC[C@]4(C)[C@H]3CC[C@]12C
[5]
  Potency: 49 µM (active)
[6]
  Potency: inactive
[7]
  Potency: 48.6 µM (active) and inactive
[8]; [11]
  Potency: inactive

## O=C(O)CC[N+](=O)[O-]
[9]
  Potency: inactive
[6]
  Potency: inactive
[7]
  Potency: inactive
[8]; [11]
  Potency: inactive
[1]
  outcome: inactive
[10]
  Potency: inactive

## C[C@]12CCC(=O)C[C@@H]1CC[C@@H]1[C@@H]2CC[C@]2(C)[C@@H](O)CC[C@@H]12
[5]
  Potency: inactive
[6]
  Potency: inactive
[7]
  Potency: 42.7 µM (active) and inactive
[8]; [11]
  Potency: inactive

## CCCCCCCCC(=O)NCc1ccc(O)c(OC)c1
[5]
  Potency: inactive
[6]
  Potency: inactive
[7]
  Potency: inactive

## CC(C)Oc1cc(-n2nc(C(C)(C)C)oc2=O)c(Cl)cc1Cl
[6]
  Potency: inactive
[8]; [11]
  Potency: inactive

## CCC(CC)Nc1c([N+](=O)[O-])cc(C)c(C)c1[N+](=O)[O-]
[6]
  Potency: inactive

## CC(C)=CC1C(C(=O)OCc2coc(Cc3ccccc3)c2)C1(C)C (centres undefined)
[6]
  Potency: inactive
[7]
  Potency: inactive
[8]; [11]
  Potency: inactive

## C=C(C)[C@H]1Cc2c(ccc3c2O[C@@H]2COc4cc(OC)c(OC)cc4[C@@H]2C3=O)O1
[5]
  Potency: inactive
[8]; [11]
  Potency: inactive
[2]
  Potency: 0.081 µM (active)
[3]
  Potency: inactive
[4]
  Potency: 0.0361 µM (active)

## Oc1c(Cl)c(Cl)c(Cl)c(Cl)c1Cl
[5]
  Potency: inactive
[6]
  Potency: inactive
[7]
  Potency: inactive
[8]; [11]
  Potency: inactive

## CCOCN(C(=O)CCl)c1c(C)cccc1CC
[6]
  Potency: inactive
[8]; [11]
  Potency: inactive

## O=c1oc2ccccc2c(O)c1C(CC(O)c1ccc(-c2ccc(Br)cc2)cc1)c1ccccc1 (centres undefined)
[6]
  Potency: inactive

## Cc1ccc(OP(=O)(Oc2ccc(C)cc2)Oc2ccc(C)cc2)cc1
[5]
  Potency: inactive
[6]
  Potency: inactive
[7]
  Potency: inactive
[8]; [11]
  Potency: inactive

## Nc1ccc(-c2ccccc2)cc1
[5]
  Potency: inactive
[6]
  Potency: inactive
[7]
  Potency: 62.8 µM (active) and inactive
[8]; [11]
  Potency: 35.3 µM (active) and 9.69 µM (active)

## COc1ccc(C(CN(C)C)C2(O)CCCCC2)cc1 (centres undefined)
[9]
  Potency: inactive
[6]
  Potency: inactive
[1]
  outcome: inactive
[10]
  Potency: inactive

## NNC(N)=S
[5]
  Potency: 18.1 µM (active)
[6]
  Potency: inactive
[7]
  Potency: inactive
